# Measurements published in PubChem BioAssay AID1159580 (chemical genetic matrix, 2015).
# The campaign covered roughly 5,500 compounds. About 2,000 (36%) were called active. Not shown: some 18% with an inconclusive outcome. The list shows a part of the results. Unmarked numbers belong to inactive results. Rule as the data show it: active = normalized growth mostly below about 0.91 (no sharp cut-off); inconclusive = no clear call, values can overlap the other calls; inactive = mostly above about 0.92.
# Experiment: chemical genetic growth profiling, strain panel (AID 1159580);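 also: tested at 20 µM; growth read once vehicle control cultures reached saturation at 30 °C; 1 = growth at the plate median or of vehicle wells; lower values mean less growth of the strain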
# Conditions: S. cerevisiae deletion strains, growth OD
compound,measurement,setting,value
O=C(O)[C@@H](S)[C@@H](S)C(=O)O,normalized growth,"locus YAL021C, strain ccr4, hits give low values",0.545 (active)
same,normalized growth,"locus YAL026C, strain drs2, hits give low values",0.836 (active)
same,normalized growth,"locus YAL030W, strain snc1, hits give low values",0.975
same,normalized growth,"locus YBL061C, strain skt5, hits give low values",0.967
same,normalized growth,"locus YBR009C, strain hhf1, hits give low values",0.875 (active)
same,normalized growth,"locus YBR023C, strain chs3, hits give low values",0.962
same,normalized growth,"locus YBR171W, strain sec66, hits give low values",0.976
same,normalized growth,"locus YBR231C, strain swc5, hits give low values",0.887 (active)
same,normalized growth,"locus YBR279W, strain paf1, hits give low values",0.922 (active)
same,normalized growth,"locus YCL011C, strain gbp2, hits give low values",0.921
same,normalized growth,"locus YCL016C, strain dcc1, hits give low values",0.945
same,normalized growth,"locus YCL061C, strain MRC1, hits give low values",0.936
same,normalized growth,"locus YCL069W, strain vba3, hits give low values",0.953
same,normalized growth,"locus YCR088W, strain abp1, hits give low values",0.971
same,normalized growth,"locus YDL005C, strain med2, hits give low values",1
same,normalized growth,"locus YDL040C, strain nat1, hits give low values",0.971
same,normalized growth,"locus YDR001C, strain nth1, hits give low values",0.971
same,normalized growth,"locus YDR069C, strain doa4, hits give low values",0.681 (active)
same,normalized growth,"locus YDR137W, strain rgp1, hits give low values",0.73 (active)
same,normalized growth,"locus YDR159W, strain sac3, hits give low values",0.91
same,normalized growth,"locus YDR195W, strain ref2",1.01
same,normalized growth,"locus YDR297W, strain sur2, hits give low values",0.975
same,normalized growth,"locus YDR334W, strain swr1, hits give low values",0.958
same,normalized growth,"locus YDR335W, strain msn5, hits give low values",0.911 (active)
same,normalized growth,"locus YDR392W, strain spt3, hits give low values",0.532 (active)
same,normalized growth,"locus YEL003W, strain gim4, hits give low values",0.962
same,normalized growth,"locus YEL037C, strain rad23, hits give low values",0.953
same,normalized growth,"locus YEL061C, strain CIN8 (second series), hits give low values",0.977
same,normalized growth,"locus YER015W, strain faa2, hits give low values",0.958
same,normalized growth,"locus YER016W, strain bim1, hits give low values",0.952
same,normalized growth,"locus YER111C, strain swi4, hits give low values",0.965
same,normalized growth,"locus YER155C, strain BEM2 (second series), hits give low values",0.662 (active)
same,normalized growth,"locus YFR010W, strain ubp6, hits give low values",0.828 (active)
same,normalized growth,"locus YGL167C, strain pmr1, hits give low values",0.976
same,normalized growth,"locus YGL173C, strain kem1, hits give low values",0.892 (active)
same,normalized growth,"locus YGL227W, strain vid30, hits give low values",0.978
same,normalized growth,"locus YGL240W, strain doc1, hits give low values",0.886 (active)
same,normalized growth,"locus YGL253W, strain hxk2, hits give low values",0.678 (active)
same,normalized growth,"locus YHR013C, strain ard1, hits give low values",0.533 (active)
same,normalized growth,"locus YHR027C, strain rpn1, hits give low values",0.885 (active)
same,normalized growth,"locus YHR030C, strain SLT2, hits give low values",0.337 (active)
same,normalized growth,"locus YHR079C, strain IRE1, hits give low values",0.426 (active)
same,normalized growth,"locus YHR142W, strain chs7, hits give low values",0.937
same,normalized growth,"locus YJL092W, strain hpr5, hits give low values",0.932
same,normalized growth,"locus YJL095W, strain BCK1 (second series), hits give low values",0.973
same,normalized growth,"locus YJL095W, strain BCK1, hits give low values",0.413 (active)
same,normalized growth,"locus YJL115W, strain asf1, hits give low values",0.969
same,normalized growth,"locus YJL129C, strain trk1, hits give low values",0.982
same,normalized growth,"locus YJL154C, strain vps35, hits give low values",0.979
same,normalized growth,"locus YJL164C, strain tpk1, hits give low values",0.966
same,normalized growth,"locus YJL166W, strain qcr8, hits give low values",0.859 (active)
same,normalized growth,"locus YJL187C, strain SWE1, hits give low values",0.979
same,normalized growth,"locus YJR066W, strain TOR1, hits give low values",0.417 (active)
same,normalized growth,"locus YKL160W, strain elf1, hits give low values",0.974
same,normalized growth,"locus YKR026C, strain gcn3, hits give low values",0.978
same,normalized growth,"locus YKR091W, strain srl3, hits give low values",0.977
same,normalized growth,"locus YLL001W, strain dnm1, hits give low values",0.888 (active)
same,normalized growth,"locus YLL026W, hits give low values",0.932
same,normalized growth,"locus YLL041C, strain sdh2, hits give low values",0.978
same,normalized growth,"locus YLR027C, strain aat2, hits give low values",0.938
same,normalized growth,"locus YLR113W, strain HOG1, hits give low values",0.443 (active)
same,normalized growth,"locus YLR221C, strain rsa3, hits give low values",0.919
same,normalized growth,"locus YLR258W, strain gsy2, hits give low values",0.93
same,normalized growth,"locus YLR262C, strain YPT6 (second series), hits give low values",0.898
same,normalized growth,"locus YLR320W, strain mms22, hits give low values",0.798 (active)
same,normalized growth,"locus YLR342W, strain FKS1, hits give low values",0.964
same,normalized growth,"locus YLR357W, strain rsc2, hits give low values",0.798 (active)
same,normalized growth,"locus YLR370C, strain arc18, hits give low values",0.81 (active)
same,normalized growth,"locus YLR384C, strain iki3, hits give low values",0.979
same,normalized growth,"locus YML120C, strain ndi1, hits give low values",0.987
same,normalized growth,"locus YMR058W, strain fet3, hits give low values",0.832 (active)
same,normalized growth,"locus YMR125W, strain sto1, hits give low values",0.951
same,normalized growth,"locus YMR129W, hits give low values",0.963
same,normalized growth,"locus YMR205C, strain PFK2, hits give low values",0.808 (active)
same,normalized growth,"locus YMR231W, strain pep5, hits give low values",0.982
same,normalized growth,"locus YNL071W, strain lat1, hits give low values",0.695 (active)
same,normalized growth,"locus YNL183C, strain NPR1, hits give low values",0.516 (active)
same,normalized growth,"locus YNL209W, strain ssb2, hits give low values",0.974
same,normalized growth,"locus YNL248C, strain rpa49, hits give low values",0.926
same,normalized growth,"locus YNL322C, strain KRE1 (second series), hits give low values",0.97
same,normalized growth,"locus YNR049C, strain mso1, hits give low values",0.941
same,normalized growth,"locus YOR001W, strain rrp6, hits give low values",0.992
same,normalized growth,"locus YOR070C, strain gyp1, hits give low values",0.961
same,normalized growth,"locus YOR080W, strain dia2, hits give low values",0.968
same,normalized growth,"locus YOR083W, strain WHI5, hits give low values",0.924
same,normalized growth,"locus YOR106W, strain vam3, hits give low values",0.496 (active)
same,normalized growth,"locus YOR231W, strain MKK1, hits give low values",0.324 (active)
same,normalized growth,"locus YOR265W, strain rbl2, hits give low values",0.976
same,normalized growth,"locus YOR270C, strain vph1, hits give low values",0.357 (active)
same,normalized growth,"locus YOR290C, strain snf2, hits give low values",0.722 (active)
same,normalized growth,"locus YPL051W, strain arl3, hits give low values",0.899 (active)
same,normalized growth,"locus YPL078C, strain atp4, hits give low values",0.96
same,normalized growth,"locus YPL106C, strain sse1, hits give low values",0.931
same,normalized growth,"locus YPL240C, strain hsp82, hits give low values",0.987
same,normalized growth,"locus YPL256C, strain CLN2, hits give low values",0.474 (active)
